# In PubChem BioAssay AID488857 (Sanford-Burnham Center for Chemical Genomics, 2010):
# Among all 1,400 compounds or so, about 560 (40%) were called active.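 How the source made its calls: active means mean inhibition over duplicate tests at 10 µM above 50%; inactive means the rest.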 So high a share suggests a set chosen from earlier hits. The list shows a part of the results.
# Assay: ASC/caspase-1 reporter retest in S. cerevisiae at one dose, specificity check for NALP1 project (AID 488857)
# Settings: S. cerevisiae ASC/Caspase-1, beta-galactosidase luminescence, 24 h; at 10 µM; active compounds read high
row,SMILES,inhibition
1,CCCCCCCCCCCCCCCC[n+]1ccc(C(N)=O)cc1,80.4% (active)
2,CCc1ccc(OCCNC(=O)OCc2ccccc2)cc1,57.6% (active)
3,Cc1ccc2nc(N(CCCN(C)C)C(=O)c3sc4ccccc4c3Cl)sc2c1,31.8% (inactive)
4,O=S(=O)(c1ccc(Br)cc1)N1CCCN(Cc2cccc(F)c2)CC1,61.5% (active)
5,CC(C)(C)c1cc(C(=O)O)n[nH]1,-9.25% (inactive)
6,CCSc1nnc(NC(=O)c2ccccc2)s1,85.4% (active)
7,CCCCC(=O)Nc1ccc(C(=O)NNC(=S)NC(=O)c2ccco2)cc1,30.9% (inactive)
8,COC(=O)c1cc(=O)n(-c2ccc(F)cc2)c(=Nc2ccc(F)cc2)s1,39.8% (inactive)
9,CNC(=O)c1ccsc1NC(=O)c1sc2ccccc2c1Cl,58.8% (active)
10,O=C(c1cccc(F)c1)N1CCN(c2cc(N3CCCCC3)c(F)cc2[N+](=O)[O-])CC1,49.4% (inactive)
11,Cc1cc(C=C2C(=O)c3ccccc3C2=O)c(C)n1C,37.7% (inactive)
12,Fc1ccc(Nc2nc(Oc3ccccc3F)nc(N3CCCC3)n2)cc1,41.3% (inactive)
13,CC(OC(=O)Cc1c(F)cccc1Cl)C(=O)NCCC1=CCCCC1 (stereo unspecified),46.8% (inactive)
14,CNc1ccccc(-c2ccc3ccccc3n2)c1=O,39.4% (inactive)
15,C/C(=N\NC(=O)c1csc(C)c1C)c1ccc(Cl)s1,59.2% (active)
16,CCOP(=O)(C1=C(O)C(=O)C(C(C)(C)C)=CC1=O)c1ccccc1 (stereo unspecified),38.8% (inactive)
17,Cc1ccccc1Cn1c(=N)n(CC(=O)c2ccc([N+](=O)[O-])cc2)c2ccccc21,53.6% (active)
18,Cc1[nH]c2ccccc2c1C(=O)CSc1nc2ncc(Cl)cc2[nH]1,36.2% (inactive)
19,Cn1c(N)c(C(=O)COC(=O)C2(c3ccc(Cl)cc3)CCCC2)c(=O)n(C)c1=O,26.6% (inactive)
20,Brc1ccc2c(c1)OCCOCCOc1cc(Br)ccc1OCCOCCOCCO2,64.6% (active)
21,N=c1n(CC(=O)c2ccc([N+](=O)[O-])cc2)c2ccccc2n1Cc1ccccc1Cl,28.8% (inactive)
22,CCOC(=O)C1C(=O)Oc2ccc3ccccc3c2C1C1CCOC1=O (stereo unspecified),32.4% (inactive)

row,SMILES,inhibition
1,COc1ccc(CNCCC(c2ccc(F)cc2)c2ccc(OC)cc2)cc1 (stereo unspecified),61.4% (active)
2,CCCCCCOc1ccc(-c2ccc(C#N)cn2)cc1,37.6% (inactive)
3,COc1ccccc1C(=O)Nc1nc2nc(-c3ccccc3)cc(=O)n2[nH]1,15.4% (inactive)
4,CN(C)CCCN(C(=O)CCOc1ccccc1)c1nc2c(F)cccc2s1,56% (active)
5,O=C(Nc1nc(-c2ccco2)c(-c2ccco2)s1)C1CCC1,45.5% (inactive)
6,COc1ccc(C(CCNCc2ccccc2F)c2ccc(F)cc2)cc1 (stereo unspecified),45.1% (inactive)
7,O=C1c2ccccc2-c2cccc(NS(=O)(=O)c3ccc(C(F)(F)F)cc3)c21,36.2% (inactive)
8,CN1C(=O)CSc2ccc(NC(=O)N3CCN(c4ccccn4)CC3)cc21,40.5% (inactive)
9,O=C(NCCc1csc(-c2ccccc2)n1)c1ccc(Br)o1,62.4% (active)
10,OCCN(CCO)c1ncnc2c1oc1ccc(Br)cc12,29.6% (inactive)
11,CC(CC(=O)Nc1cccc(Cl)c1)c1ccccc1 (stereo unspecified),50% (active)
12,COc1ccc2c(c1)NC(=O)CC(c1ccccc1)=N2,43.8% (inactive)
13,CC1CCCN(c2nc(NCc3ccco3)nc(N)c2[N+](=O)[O-])C1 (stereo unspecified),62% (active)
14,COc1cc(S(=O)(=O)NCc2cccnc2)ccc1F,46.6% (inactive)
15,COc1ccccc1-c1nnc2sc(COc3ccc(Cl)cc3)nn12,56.9% (active)
16,COc1ccc(C(=O)/C=C/Nc2ccc([N+](=O)[O-])cc2C)c(OC)c1,28.5% (inactive)
17,COc1ccc(C(=O)/C=C/c2ccc(OC)c(CN3CCOCC3)c2)cc1,66% (active)
18,Nc1c(Cl)ncnc1N/N=C/c1ccccn1,85.2% (active)
19,CCCCCCC(=O)N(O)C1CC(=O)N(Cc2ccccc2)C1=O (stereo unspecified),27.9% (inactive)
20,COc1ccc(OCCCC(=O)NCCc2ccccc2)cc1,51.9% (active)
21,COc1ccc(OCC(O)Cn2c(=N)n(Cc3ccccc3)c3ccccc32)cc1 (stereo unspecified),27.6% (inactive)
22,Cc1nc(-c2ccccc2)cn2c1nc1ccccc12,59.9% (active)

row,SMILES,inhibition
1,COCCN=C1Sc2nc3ccc(C)cc3cc2CN1Cc1ccco1,57.1% (active)
2,Cc1cccc(C)c1NC(=O)C(Cl)C(=O)c1ccccc1 (stereo unspecified),2.6% (inactive)
3,O=C(Nc1nc(-c2ccccn2)cs1)c1ccc(Cl)s1,46.2% (inactive)
4,COc1ccc(CN2CC(C(=O)NCCN3CCN(c4ccccc4F)CC3)CC2=O)cc1 (stereo unspecified),29.6% (inactive)
5,COc1ccccc1C(=O)Nc1ccc(OCc2nnc3c4ccccc4c(C)nn23)cc1,45.4% (inactive)
6,O=C1CSC(=S)N1c1cccc(O)c1,98.8% (active)
7,O=C1C2C(C(=O)N1/N=C/c1ccc([N+](=O)[O-])o1)C1C=CC2C12CC2 (stereo unspecified),38.2% (inactive)
8,CCC(C(=O)NCc1ccco1)N(C(=O)CNS(=O)(=O)c1ccccc1)c1ccc(OC)cc1 (stereo unspecified),32.8% (inactive)
9,O=C(N/N=C/c1ccc2nccnc2c1)c1ccccc1O,36% (inactive)
10,Cc1nc([N+](=O)[O-])c(Br)n1CC(=O)c1ccc(Cl)cc1,37.6% (inactive)
11,Oc1ccccc1C1N=C(c2ccccc2)NC(c2ccccc2)=N1,28.9% (inactive)
12,CCOC(=O)c1cc([N+](=O)[O-])c([N+](=O)[O-])cc1NC(C)=O,22.4% (inactive)
13,COc1ccccc1N1CCN(CCCCOc2cccc3ccccc23)CC1,63.3% (active)
14,Cc1ccc(-c2nc3cnccn3c2Nc2c(C)cccc2C)o1,54.5% (active)
15,Oc1c(Cl)cc(Cl)c2c1NCCC2,64.7% (active)
16,Cc1ccc(C(=O)NCCCNc2ccc(C(F)(F)F)cc2[N+](=O)[O-])cc1,46.6% (inactive)
17,O=S(=O)(Nc1ccncc1Cl)c1ccccc1,25.1% (inactive)
18,CCn1ncc(C(=O)Nc2cccc(Cl)c2)c1C,54.3% (active)
19,CC(C)CC(=O)N1CCN(S(=O)(=O)c2ccccc2)CC1,35.2% (inactive)
20,O=C(CN(Cc1ccccc1)S(=O)(=O)c1ccc(S(=O)(=O)N2CCOCC2)cc1)Nc1ccccc1,36.3% (inactive)
21,CCn1c(=O)cc(SCC(=O)N2CCN(C3CCCCC3)CC2)c2ccccc21,29.9% (inactive)
22,O=C(NC(=O)N1CCN(c2ccc(F)cc2)CC1)c1ccccc1,53% (active)
